{"source": "PubChem BioAssay (NCI)", "note": "Several values for one entry are separate records, joined by “and”; a condition that tells them apart may be missing. Equal values may be shown once. This is part of a sample that, as a whole, favours compounds with a hit. Of some 83,000 tested, about 20% had one in any assay.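 Interpretation: 100, growth as untreated; towards 0, rising growth inhibition; 0, no net growth; 0 to -100, cell death. Compounds scoring below 10 were considered active.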 Some structures have more than one record in an assay (separate samples or runs), and their calls can disagree. Activity calls are given as the source filed them.", "data": [{"system": "HT29 colon", "test": "NCI-60 one-dose screen, 48 h (100 = growth as untreated, 0 = no growth, -100 = all killed)", "conditions": "10 µM", "protocol": "Growth inhibition of the HT29 human tumor cell line is measured as a screen for anti-cancer activity. Cells are grown in 96 well plates and exposed to the test compound for 48 hours. Compounds are tested at a single concentration, which is 10^-5 M for most compounds. The reported endpoint is percent growth (GI% or GIPRCNT), where numbers from 0 - 100% represent growth inhibition, and numbers from -100% - 0 represent cell death. For example, a value of 40 represents 60% growth inhibition. A value of 0 means no net growth occurred over the course of the experiment. A value of -40 indicates 40% of cells at the beginning of the experiment died by the end of the experiment. A value of -100 means all cells are dead at the end of the experiment.\nNCI-60 Human Tumor Cell Lines Screen was performed using the standard one-dose NCI protocol, which is described in more detail at https://dtp.cancer.gov/discovery_development/nci-60/default.htm.\nCompounds with GIPRCNT values below 10 were considered active. Activity score was based on GIPRCNT using the following formula: […]\nScore is 0 for GIPRCNT values of 100 or above, 50 for GIPRCNT values of 0, and 100 for GIPRCNT values of -100.", "values": [{"compound": "COc1cccc2c1cc([N+](=O)[O-])c1c(C(=O)O)cc3c(c12)OCO3", "growth": "0.133% (active)"}, {"compound": "C[C@@H]1C[C@H]2C(=O)O[C@@H](C)C(NC(=O)[C@H](Cc3cc(F)cc(F)c3)NC(=O)Nc3ccc(OS(=O)(=O)F)cc3)C(=O)N3CCC[C@H]3C(=O)N3CCO[C@H](C)[C@H]3C(=O)N[C@@H](CO)C(=O)N2C1", "note": "(stereo not given in full)", "growth": "34.6% (inactive)"}, {"compound": "CCC(C)[C@H]1C(=O)O[C@H](C(C)C)C(=O)N(C)[C@@H](C(C)C)C(=O)O[C@H](C(C)C)C(=O)N(C)[C@@H](C(C)C)C(=O)O[C@H](C(C)C)C(=O)N1C", "note": "(stereo not given in full)", "growth": "9.91% (active)"}, {"compound": "CC(C)=CCc1c2c(c(O)c3c1O[C@]14C(=C[C@@H]5C[C@H]1C(C)(C)O[C@@]4(C/C=C(/C)C(=O)O)C5=O)C3=O)C=CC(C)(C)O2", "growth": "-86.7% (active)"}, {"compound": "CC1=C2C(=O)[C@](C)(CO)C=C2C(=O)[C@](C)(O)C12CC2", "growth": "2.57% (active)"}, {"compound": "CN1C(=O)[C@]23SSC1(C)C(=O)N2[C@H]1Nc2ccccc2C1([C@@]12c4ccccc4N[C@@H]1N1C(=O)C4(C)SS[C@]1(C(=O)N4C)[C@H]2O)[C@@H]3O", "note": "(stereo not given in full)", "growth": "-66.7% (active)"}, {"compound": "C[C@@H]1CCC/C=C/[C@H]2C[C@@H](O)C[C@@H]2[C@@H](O)/C=C/C(=O)O1", "growth": "0.531% (active)"}, {"compound": "C=C1[C@@H](C)C2[C@H](Cc3ccccc3)NC(=O)[C@]23[C@H](OC(C)=O)/C=C/[C@@](C)(O)C(=O)[C@@H](C)C/C=C/[C@H]3[C@@H]1O", "note": "(stereo not given in full)", "growth": "11.8% (inactive)"}, {"compound": "O=C(CCCc1ccc(N(CCCl)CCCl)cc1)OCc1ccccc1", "growth": "95.8% (inactive)"}, {"compound": "N#Cc1nc(-c2ccccc2)oc1N1CCC(S(=O)(=O)F)CC1", "growth": "102% (inactive)"}, {"compound": "CN(CCF)/N=N/c1nc[nH]c1C(N)=O", "growth": "42% (inactive)"}, {"compound": "COc1cc(C)c(-c2ccc(OC)c(=O)cc2C)c(OC)c1OC", "growth": "4.37% (active) and 113% (inactive)"}, {"compound": "CC1=C(CN(O)C(N)=O)C2=C(C)C3(CC3)[C@@](C)(O)C(=O)C2=C1", "growth": "0.349% (active)"}, {"compound": "CC(=O)O[C@@H]1[C@@H]2O[C@H]2[C@@](C)(O)C(=O)[C@@H](C)C/C=C/[C@H]2[C@@H]3O[C@]3(C)[C@@H](C)C3[C@H](Cc4ccccc4)NC(=O)[C@@]312", "note": "(stereo not given in full)", "growth": "36.3% (inactive)"}, {"compound": "CC1=C2C(=C[C@@](C)(COC(=O)c3ccc(S(=O)(=O)F)cc3)[C@@H]2O)C(=O)[C@](C)(O)C12CC2", "growth": "-17.9% (active)"}, {"compound": "C/C=C/CC(C)C(O)[C@H](NC(=O)[C@@H]1CCCN1C(=O)C(C)(C)NC(=O)CCCCCCC)C(=O)N[C@@](C)(CC)C(=O)N[C@@H](CCC(N)=O)C(=O)N[C@H](CCC(N)=O)C(=O)NC(C)(C)C(=O)NC(C)(C)C(=O)N[C@@H](CCC(N)=O)C(=O)N[C@H](CC(C)C)C(=O)N[C@H](CO)CC(C)C", "note": "(stereo not given in full)", "growth": "113% (inactive) and 37.8% (inactive)"}, {"compound": "CC(C)(O)/C=C/C(=O)[C@](C)(O)[C@H]1[C@H](O)C[C@@]2(C)[C@H]3CC=C4[C@@H](C[C@H](O)C(=O)C4(C)C)[C@]3(C)C(=O)C[C@]12C", "growth": "3.2% (active)"}, {"compound": "CC1=C(CCC=NNC(N)=O)C2=C(C)C3(CC3)[C@@](C)(O)C(=O)C2=C1", "growth": "-9.67% (active)"}, {"compound": "Cc1ccc(CNc2nc3ccc(OC/C(=C/F)CN)cc3o2)cn1", "growth": "112% (inactive)"}, {"compound": "CC1=C2C(=C[C@@](C)(COC(=O)c3ccc(S(=O)(=O)F)cc3)[C@@H]2OC(=O)c2ccc(S(=O)(=O)F)cc2)C(=O)[C@](C)(O)C12CC2", "growth": "2.13% (active)"}, {"compound": "COc1cc2c(O[C@@H]3OC[C@H](O)[C@H](O)[C@H]3O)c3c(c(-c4ccc5c(c4)OCO5)c2cc1OC)C(=O)OC3", "growth": "38.6% (inactive)"}, {"compound": "C/C=C\\C(=O)O[C@@H]1CC2O[C@@H]3C=C(C)C(=O)C[C@]3(C)[C@]1(C)[C@]21CO1", "growth": "-33.4% (active)"}, {"compound": "CC1=C(CN(O)C(N)=O)C2=C(C)C3(CC3)[C@](C)(O)C(=O)C2=C1", "growth": "3.85% (active)"}, {"compound": "C/C=C/CC(C)C(O)[C@H](NC(=O)[C@@H]1CCCN1C(=O)C(C)(C)NC(=O)CCCCCCCCC)C(=O)N[C@@](C)(CC)C(=O)N[C@@H](CCC(N)=O)C(=O)N[C@H](CCC(N)=O)C(=O)NC(C)(C)C(=O)N[C@@](C)(CC)C(=O)N[C@@H](CCC(N)=O)C(=O)N[C@H](CC(C)C)C(=O)N[C@H](CO)CC(C)C", "note": "(stereo not given in full)", "growth": "116% (inactive) and 29.2% (inactive)"}, {"compound": "NC1CCc2cc(O)c(O)cc2C1", "note": "(stereo not given)", "growth": "39.7% (inactive)"}, {"compound": "CC(=O)O[C@@H]1C[C@H]2O[C@@H]3C=C(C)CC[C@]3(C)[C@]1(C)[C@]21CO1", "growth": "8.97% (active)"}, {"compound": "COC(=O)[C@H]1[C@@H](O)[C@@]2(O)c3c(OC)cc(OC)cc3O[C@@]2(c2ccc(OC)cc2)[C@@H]1c1ccccc1", "growth": "-34.3% (active)"}, {"compound": "CCCCCCCCCC(=O)N[C@@](C)(CC)C(=O)N1CCC[C@H]1C(=O)N[C@@H](CC(C)C)C(=O)N[C@@](C)(CC)C(=O)N[C@@H](CCC(N)=O)C(=O)N[C@H](CCC(N)=O)C(=O)NC(C)(C)C(=O)NC(C)(C)C(=O)N[C@@H](CCC(N)=O)C(=O)N[C@H](CC(C)C)C(=O)N[C@H](CO)CC(C)C", "growth": "-40.3% (active) and -67.2% (active)"}, {"compound": "CC1=C[C@H]2O[C@@H]3C[C@H]4OC(=O)/C=C\\C=C\\[C@H]([C@@H](C)O)OCC[C@@H](C)[C@H](O)C(=O)OC[C@@]2(CC1)[C@]4(C)[C@]31CO1", "growth": "-27.8% (active)"}, {"compound": "COC1[C@@H]2C[C@H]3C(C)(C)O[C@@](C/C=C(/C)C(=O)O)(C2=O)[C@]32Oc3c(CC=C(C)C)c4c(c(O)c3C(=O)[C@H]12)C=CC(C)(C)O4", "note": "(stereo not given in full)", "growth": "-33.3% (active)"}, {"compound": "CC1=C[C@H]2O[C@@H]3C[C@H]4OC(=O)/C=C\\C=C\\[C@H]([C@@H](C)O)OCC/C(C)=C/C(=O)OC[C@@]2(CC1)[C@]4(C)[C@]31CO1", "growth": "-27.7% (active)"}, {"compound": "N#Cc1c(-n2c(Br)c(Br)c3cc(Br)ccc32)[nH]c2c(Br)cc(Br)cc12", "growth": "-15.1% (active)"}, {"compound": "C/C=C/CC(C)C(O)[C@H](NC(=O)[C@@H]1CCCN1C(=O)C(C)(C)NC(=O)CCCCCCCCC)C(=O)N[C@@](C)(CC)C(=O)N[C@@H](CCC(N)=O)C(=O)N[C@H](CCC(N)=O)C(=O)NC(C)(C)C(=O)NC(C)(C)C(=O)N[C@@H](CCC(N)=O)C(=O)N[C@H](CC(C)C)C(=O)N[C@H](CO)CC(C)C", "note": "(stereo not given in full)", "growth": "58.1% (inactive) and 90.2% (inactive)"}, {"compound": "C/C=C/CC(C)C(O)[C@H](NC(=O)[C@@H]1CCCN1C(=O)C(C)(C)NC(=O)CCCCCCCCC)C(=O)NC(C)(C)C(=O)N[C@@H](CCC(N)=O)C(=O)N[C@H](CCC(N)=O)C(=O)NC(C)(C)C(=O)NC(C)(C)C(=O)N[C@@H](CCC(N)=O)C(=O)N[C@H](CC(C)C)C(=O)N[C@H](CO)CC(C)C", "note": "(stereo not given in full)", "growth": "4.29% (active) and 5.04% (active)"}, {"compound": "COc1cc2c(cc1OC)[C@@H]1N(CC2)C(=O)c2ccccc2[C@@]1(C)C(=O)O", "growth": "107% (inactive)"}, {"compound": "COc1cc2c(O[C@@H]3OC[C@H](OC(C)=O)[C@H](OC(C)=O)[C@H]3O)c3c(c(-c4ccc5c(c4)OCO5)c2cc1OC)C(=O)OC3", "growth": "9% (active)"}, {"compound": "COc1cc(OC)c(S(=O)(=O)N(CCCl)CCCl)cc1C(=O)/C=C/c1ccc(Cl)cc1", "growth": "79.5% (inactive)"}, {"compound": "CC1=C2C(=C[C@@](C)(COS(C)(=O)=O)[C@@H]2O)C(=O)[C@](C)(O)C12CC2", "growth": "3.64% (active)"}, {"compound": "CC1=C2C(=C[C@@](C)(C=O)[C@@H]2O)C(=O)[C@](C)(O)C12CC2", "growth": "4.21% (active)"}, {"compound": "CC1=C[C@H]2O[C@@H]3C[C@@H](O)[C@](C)([C@@]2(C)CC1)[C@@]31CO1", "growth": "11.4% (inactive)"}]}]}
